According to PubChem BioAssay (NCI):
The panel holds about 83,000 compounds, 20% with a hit somewhere; the sample as a whole holds those more often.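 Single-dose data. Exposure time 48 hours. Values below 10 considered active.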 Values without a mark were called inactive. The source made the active and inactive calls.

Assays:
Assay in all cases: NCI-60 one-dose screen, 48 h (100 = growth as untreated, 0 = no growth, -100 = all killed)
Settings in all cases: 10 µM unless noted
SR leukemia = test system: SR leukemia
RPMI-8226 leukemia = test system: RPMI-8226 leukemia
OVCAR-8 ovarian = test system: OVCAR-8 ovarian
OVCAR-5 ovarian = test system: OVCAR-5 ovarian
OVCAR-4 ovarian = test system: OVCAR-4 ovarian
SK-OV-3 ovarian = test system: SK-OV-3 ovarian
IGROV1 ovarian = test system: IGROV1 ovarian
OVCAR-3 ovarian = test system: OVCAR-3 ovarian
HS 578T breast = test system: HS 578T breast
NCI/ADR-RES ovarian = test system: NCI/ADR-RES ovarian

Cn1cc(-c2cc3nc(-c4c[nH]c5ccccc45)cc(N)n3n2)c2ccccc21
growth (SR leukemia): 8.18% (active)
growth (RPMI-8226 leukemia): -21.9% (active)
growth (OVCAR-8 ovarian): -73.6% (active)
growth (OVCAR-5 ovarian): -39.4% (active)
growth (OVCAR-4 ovarian): -39.9% (active)
growth (SK-OV-3 ovarian): 43.2%
growth (IGROV1 ovarian): -77.5% (active)
growth (OVCAR-3 ovarian): -76.3% (active)
growth (HS 578T breast): -9.04% (active)
growth (NCI/ADR-RES ovarian): -37.8% (active)

COc1ccc(N=Nc2c(N)nn3c(-c4cc5ccccc5oc4=O)ccnc23)cc1
growth (SR leukemia): 21%
growth (RPMI-8226 leukemia): 72.8%
growth (OVCAR-8 ovarian): 38.8%
growth (OVCAR-5 ovarian): 68.5%
growth (OVCAR-4 ovarian): 70.8%
growth (SK-OV-3 ovarian): 57.8%
growth (IGROV1 ovarian): 29.4%
growth (OVCAR-3 ovarian): 74.3%
growth (HS 578T breast): 29.1%
growth (NCI/ADR-RES ovarian): 22.1%

Cc1ccc(N=Nc2c(N)nn3c(-c4cc5ccccc5oc4=O)ccnc23)cc1
growth (SR leukemia): 75.7%
growth (RPMI-8226 leukemia): 9.76% (active)
growth (OVCAR-8 ovarian): 51.4%
growth (OVCAR-5 ovarian): 54.6%
growth (OVCAR-4 ovarian): 77.9%
growth (SK-OV-3 ovarian): 99.9%
growth (IGROV1 ovarian): 32.4%
growth (OVCAR-3 ovarian): 37.4%
growth (HS 578T breast): 62.6%
growth (NCI/ADR-RES ovarian): 27%

CN(C)CCCNC(=S)Nc1ccc(/C=C/c2ccc(Cl)cc2)cc1
growth (SR leukemia): -1.02% (active)
growth (RPMI-8226 leukemia): 3.25% (active)
growth (OVCAR-8 ovarian): -40.8% (active)
growth (OVCAR-5 ovarian): -99.6% (active)
growth (OVCAR-4 ovarian): -68.2% (active)
growth (SK-OV-3 ovarian): -56.9% (active)
growth (IGROV1 ovarian): -70.4% (active)
growth (OVCAR-3 ovarian): 23.6%
growth (HS 578T breast): 11.7%
growth (NCI/ADR-RES ovarian): -43.6% (active)

COc1cc(C2CC(c3ccc(Cl)cc3)=Nc3c(N)nc(N)nc3N2)ccc1Oc1nc(Nc2ccc(F)cc2)nc(N(C)C)n1 (stereo not given)
growth (SR leukemia): -47.5% (active)
growth (RPMI-8226 leukemia): 15%
growth (OVCAR-8 ovarian): 65%
growth (OVCAR-5 ovarian): 96.6%
growth (OVCAR-4 ovarian): 29%
growth (SK-OV-3 ovarian): 79.3%
growth (IGROV1 ovarian): 34%
growth (OVCAR-3 ovarian): 65%
growth (HS 578T breast): 54%
growth (NCI/ADR-RES ovarian): 41.4%

Cn1cc(-c2cc3nc(-c4cn(C)c5ncccc45)cc(N)n3n2)c2cc(F)ccc21
growth (SR leukemia): -31.3% (active)
growth (RPMI-8226 leukemia): 38.1%
growth (OVCAR-8 ovarian): 11.5%
growth (OVCAR-5 ovarian): 47.9%
growth (OVCAR-4 ovarian): 20.2%
growth (SK-OV-3 ovarian): 24.4%
growth (IGROV1 ovarian): 31.9%
growth (OVCAR-3 ovarian): 43.9%
growth (HS 578T breast): 47.2%
growth (NCI/ADR-RES ovarian): 28.3%

COc1cc(CNC(=O)C[C@H](C)CCC=C(C)C)ccc1OCc1cn(-c2ccc(Cl)c(Cl)c2)nn1
growth (SR leukemia): 27.1%
growth (RPMI-8226 leukemia): 77.6%
growth (OVCAR-8 ovarian): 46.3%
growth (OVCAR-5 ovarian): 86.4%
growth (OVCAR-4 ovarian): 53.4%
growth (SK-OV-3 ovarian): 99%
growth (IGROV1 ovarian): 83.1%
growth (OVCAR-3 ovarian): 60.1%
growth (HS 578T breast): 57%
growth (NCI/ADR-RES ovarian): 36.5%

COc1ccc(N=Nc2c(N)nn3c(-c4ccc(OC)c(OC)c4)ccnc23)cc1
growth (SR leukemia): 77.7%
growth (RPMI-8226 leukemia): 65.6%
growth (OVCAR-8 ovarian): 78.8%
growth (OVCAR-5 ovarian): 87.1%
growth (OVCAR-4 ovarian): 95.5%
growth (SK-OV-3 ovarian): 56.4%
growth (IGROV1 ovarian): 95.4%
growth (OVCAR-3 ovarian): 109%
growth (HS 578T breast): 98.4%
growth (NCI/ADR-RES ovarian): 79.2%

O=C(Cc1c(-c2ccccc2[N+](=O)[O-])n(-c2ncnc3c2c(-c2ccccc2)c(-c2ccccc2)n3Cc2ccccc2)[nH]c1=O)c1ccc(Cl)c(Cl)c1
growth (SR leukemia): 14.2%
growth (RPMI-8226 leukemia): -3.03% (active)
growth (OVCAR-8 ovarian): 25.5%
growth (OVCAR-5 ovarian): 55.1%
growth (OVCAR-4 ovarian): 19.2%
growth (SK-OV-3 ovarian): 39.3%
growth (IGROV1 ovarian): 25.2%
growth (OVCAR-3 ovarian): 14.2%
growth (HS 578T breast): 22%
growth (NCI/ADR-RES ovarian): 50.7%

COc1ccc(OC)c(Cn2cc(C#N)c(N)c2C(=O)c2ccc(Br)cc2)c1
growth (SR leukemia): 14.4%
growth (RPMI-8226 leukemia): 58%
growth (OVCAR-8 ovarian): 33.9%
growth (OVCAR-5 ovarian): 71.1%
growth (OVCAR-4 ovarian): 57.1%
growth (SK-OV-3 ovarian): 50.9%
growth (IGROV1 ovarian): 48.7%
growth (OVCAR-3 ovarian): 55.9%
growth (HS 578T breast): 45.2%
growth (NCI/ADR-RES ovarian): 23.2%

COc1ccc(-c2cc(-c3cc(C(C)C)c(O)cc3C)nn2-c2ccc(S(N)(=O)=O)cc2)cc1
growth (SR leukemia): 5.77% (active)
growth (RPMI-8226 leukemia): 16.5%
growth (OVCAR-8 ovarian): 24.5%
growth (OVCAR-5 ovarian): 65.8%
growth (OVCAR-4 ovarian): 64%
growth (SK-OV-3 ovarian): 60.5%
growth (IGROV1 ovarian): 85.8%
growth (OVCAR-3 ovarian): 8.38% (active)
growth (HS 578T breast): 28.9%
growth (NCI/ADR-RES ovarian): -17.2% (active)

Nc1cc(-c2c[nH]c3ccc(Cl)cc23)nc2cc(-c3c[nH]c4ccccc34)nn12
growth (SR leukemia): 10.2%
growth (RPMI-8226 leukemia): 0.472% (active)
growth (OVCAR-8 ovarian): -4.93% (active)
growth (OVCAR-5 ovarian): -50.4% (active)
growth (OVCAR-4 ovarian): 19.8%
growth (SK-OV-3 ovarian): 5.29% (active)
growth (IGROV1 ovarian): 2.75% (active)
growth (OVCAR-3 ovarian): -52.7% (active)
growth (HS 578T breast): -3.21% (active)
growth (NCI/ADR-RES ovarian): -3.2% (active)

C[C@@H]1CN(c2ccc3ncc(C#Cc4cncc(C(=O)Nc5ccc(CN6CCN(C)CC6)c(C(F)(F)F)c5)c4)n3n2)C[C@@H](C)O1
growth (SR leukemia): -27.6% (active)
growth (RPMI-8226 leukemia): -65% (active)
growth (OVCAR-8 ovarian): -71.8% (active)
growth (OVCAR-5 ovarian): -54.2% (active)
growth (OVCAR-4 ovarian): -61.5% (active)
growth (SK-OV-3 ovarian): -80.1% (active)
growth (IGROV1 ovarian): -56.3% (active)
growth (OVCAR-3 ovarian): -60.6% (active)
growth (HS 578T breast): -49.2% (active)
growth (NCI/ADR-RES ovarian): -85.1% (active)

Cc1cc(C2(c3cc(C)c(OCC(O)CNc4c(C)n(C)n(-c5ccccc5)c4=O)cc3C(C)C)OC(=O)c3ccccc32)c(C(C)C)cc1OCC(O)CNc1c(C)n(C)n(-c2ccccc2)c1=O (stereo not given)
growth (SR leukemia): 5.65% (active)
growth (RPMI-8226 leukemia): 24.4%
growth (OVCAR-8 ovarian): 33.1%
growth (OVCAR-5 ovarian): 50.9%
growth (OVCAR-4 ovarian): 38.6%
growth (SK-OV-3 ovarian): 67.5%
growth (IGROV1 ovarian): 43.1%
growth (OVCAR-3 ovarian): 15.5%
growth (HS 578T breast): 22.1%
growth (NCI/ADR-RES ovarian): 58%

COc1ccc(-c2cc(-c3ccccc3)c(C#N)c(=O)[nH]2)cc1S(N)(=O)=O
growth (SR leukemia): 100%
growth (RPMI-8226 leukemia): 100%
growth (OVCAR-8 ovarian): 113%
growth (OVCAR-5 ovarian): 99.3%
growth (OVCAR-4 ovarian): 102%
growth (SK-OV-3 ovarian): 99.4%
growth (IGROV1 ovarian): 126%
growth (OVCAR-3 ovarian): 109%
growth (HS 578T breast): 109%
growth (NCI/ADR-RES ovarian): 105%

Clc1ccc(Nc2nnc(-c3c[nH]c4ccccc34)o2)cc1
growth (SR leukemia): 49.6%
growth (RPMI-8226 leukemia): 28.6%
growth (OVCAR-8 ovarian): 86.1%
growth (OVCAR-5 ovarian): 101%
growth (OVCAR-4 ovarian): 78.6%
growth (SK-OV-3 ovarian): 72.2%
growth (IGROV1 ovarian): 47.3%
growth (OVCAR-3 ovarian): 102%
growth (HS 578T breast): 82.5%
growth (NCI/ADR-RES ovarian): 50.7%

CCCCC[C@@H]1C/C=C(\C)[C@@H](O)C(C)(C)C(=O)[C@@H](C)/C=C(\C)[C@@H]2C[C@H](O)C[C@](O)(CC(=O)O1)O2
growth (SR leukemia): 17.1%
growth (RPMI-8226 leukemia): 8.23% (active)
growth (OVCAR-8 ovarian): 42.3%
growth (OVCAR-5 ovarian): 78%
growth (OVCAR-4 ovarian): 27.7%
growth (SK-OV-3 ovarian): 78.6%
growth (IGROV1 ovarian): 58.5%
growth (OVCAR-3 ovarian): 35.6%
growth (HS 578T breast): 47.7%
growth (NCI/ADR-RES ovarian): 19.7%

Cn1cc(-c2cc(N)n3nc(-c4c[nH]c5ccccc45)cc3n2)c2ccccc21
growth (SR leukemia): 12.1%
growth (RPMI-8226 leukemia): -3.23% (active)
growth (OVCAR-8 ovarian): -83% (active)
growth (OVCAR-5 ovarian): -79% (active)
growth (OVCAR-4 ovarian): -34.7% (active)
growth (SK-OV-3 ovarian): -95.1% (active)
growth (IGROV1 ovarian): -79.8% (active)
growth (OVCAR-3 ovarian): -79.4% (active)
growth (HS 578T breast): -23.7% (active)
growth (NCI/ADR-RES ovarian): -40.6% (active)

Cc1ccccc1NC(=O)c1cccc(NC(=O)CCl)c1
growth (SR leukemia): 16.4%
growth (RPMI-8226 leukemia): 26%
growth (OVCAR-8 ovarian): 46.3%
growth (OVCAR-5 ovarian): 70.4%
growth (OVCAR-4 ovarian): 73.7%
growth (SK-OV-3 ovarian): 81.3%
growth (IGROV1 ovarian): 29.5%
growth (OVCAR-3 ovarian): 49%
growth (HS 578T breast): 78%
growth (NCI/ADR-RES ovarian): 38.9%

CN(C)c1nc(NCCNS(=O)(=O)c2ccc(C(=O)/C=C/c3ccccc3)cc2)nc(N2CCOCC2)n1
growth (SR leukemia): -42.7% (active)
growth (RPMI-8226 leukemia): 0.0245% (active)
growth (OVCAR-8 ovarian): 83.4%
growth (OVCAR-5 ovarian): 93.6%
growth (OVCAR-4 ovarian): 88.3%
growth (SK-OV-3 ovarian): 97.7%
growth (IGROV1 ovarian): 80.5%
growth (OVCAR-3 ovarian): 111%
growth (HS 578T breast): 76.1%
growth (NCI/ADR-RES ovarian): 82.4%

COc1cc(CNC(=O)[C@]23CCC(C)(C)CC2C2=CCC4[C@@]5(C)CCC(OC(C)=O)C(C)(C)C5CC[C@@]4(C)[C@]2(C)CC3)ccc1OCc1cn(-c2ccc(Cl)cc2Cl)nn1 (stereo not given in full)
growth (SR leukemia): 103%
growth (RPMI-8226 leukemia): 89.9%
growth (OVCAR-8 ovarian): 102%
growth (OVCAR-5 ovarian): 102%
growth (OVCAR-4 ovarian): 102%
growth (SK-OV-3 ovarian): 112%
growth (IGROV1 ovarian): 92.8%
growth (OVCAR-3 ovarian): 112%
growth (HS 578T breast): 100%
growth (NCI/ADR-RES ovarian): 120%

C=CCSc1nnc(-c2c(C)nc3sccn23)o1
growth (SR leukemia): 101%
growth (RPMI-8226 leukemia): 86%
growth (OVCAR-8 ovarian): 98.6%
growth (OVCAR-5 ovarian): 85.8%
growth (OVCAR-4 ovarian): 102%
growth (SK-OV-3 ovarian): 98.6%
growth (IGROV1 ovarian): 95.5%
growth (OVCAR-3 ovarian): 131%
growth (HS 578T breast): 77.1%
growth (NCI/ADR-RES ovarian): 82.7%

CN(C)C(=O)c1cc(-c2ccc3ncnc(N4CCc5cc(F)c(Cl)cc54)c3c2)cnc1N
growth (SR leukemia): -57% (active)
growth (RPMI-8226 leukemia): -34.6% (active)
growth (OVCAR-8 ovarian): -8.58% (active)
growth (OVCAR-5 ovarian): -15% (active)
growth (OVCAR-4 ovarian): -17.5% (active)
growth (SK-OV-3 ovarian): -32.8% (active)
growth (IGROV1 ovarian): -62.5% (active)
growth (OVCAR-3 ovarian): -58.1% (active)
growth (HS 578T breast): -44.2% (active)
growth (NCI/ADR-RES ovarian): -12.5% (active)
